According to PubChem BioAssay AID1745850 (National Center for Advancing Translational Sciences (NCATS), 2022):
Out of some 2,100 compounds screened, about 260 (12%) were called active. Not shown: some 58% with an inconclusive outcome. Calls follow the shape of the dose curve; as a rule, active = well fitted cell-killing curve with a large enough effect; inconclusive = small, poorly fitted or top-dose-only effect, or effect the other way; inactive = flat fitted curve, though single readings scatter. The list shows a part of the results. Where a call stands in place of a potency, no number is given.
Potency is read from the fitted curve at half-maximal effect.

Assay: Viability Counterscreen for Confirmatory qHTS for Inhibitors of ATXN expression; also: nearly all actives have a fitted effect of over 50% in size
Details: HEK-293 ATXN2-luc cells viability, CellTiter-Fluor, 24 h
Procedure, shortened: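 Cells with an ATXN2-luciferase reporter were dosed in a dilution series for 24 h at 37 degrees C. Viability was read first with Gly-Phe-AFC at 25 uM final (fluorescence, ex 405/em 540), then SteadyGlo luminescence. Medium-only wells defined 100% inhibition.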
With `O=C(Nc1cccnc1)C1Cc2c(-c3ccc4c(c3)OCO4)ccnc2O1` (centres undefined) the Potency was “inactive”.
For `CCOC(=O)c1c(C)sc2c1N(C(=O)CN(CC)CC)c1cc(Cl)ccc1S2`, the Potency was 22.4 µM (active).
In the case of `Cc1ccc(Nc2c(-c3ccccn3)nc3cccc(C)n23)cc1`, the Potency is reported as 8.91 µM (active).
For `Cc1nc2ccc(NC(=O)c3cccc(S(=O)(=O)N(C)c4ccccc4)c3)cc2s1`, the Potency was 3.16 µM (active).
For `Cc1ccc2c(CC(=O)NNC(=O)c3ccccc3O)coc2c1`, the Potency was “inactive”.
With `CC(C)N(Cc1ccccc1)C(=O)/C=C/c1ccccc1[N+](=O)[O-]` the Potency was “inactive”.
With `Cc1cccc(/C=N/NC(=O)c2c(-c3ccccc3)noc2C)c1O` the Potency was “inactive”.
With `CC(Sc1nnc2c(n1)[nH]c1ccccc12)C(=O)N(C)C1CCCCC1` (centres undefined) the Potency was 20 µM (active).
For `Cn1c(CO)c(-c2ccccc2)c2cc([N+](=O)[O-])ccc21`, the Potency was “inactive”.
With `O=C(Nc1ccccc1C(=O)Nc1nnc(C(F)(F)F)s1)c1ccccc1` the Potency was 3.98 µM (active).
In the case of `COc1ccc(Cl)cc1S(=O)(=O)N1CCN(C(=O)c2n[nH]c(=O)c3ccccc23)CC1`, the Potency is reported as “inactive”.
For `CCCCn1c(SCC(=O)Nc2cc(NC(=O)c3ccco3)ccc2C)nc2ccccc2c1=O`, the Potency was “inactive”.
For `Cn1c(SCC(=O)Nc2cc(Cl)cc(Cl)c2)nnc1-c1ccc2nonc2c1`, the Potency was “inactive”.
For `CC1(C)Cc2c(c(N3CCOCC3)nc3sc4c(NN)ncnc4c23)CS1`, the Potency was 25.1 µM (active).
For `O=C(c1cccc(Cl)c1)c1nn(-c2ccccc2)c(=O)cc1C(F)(F)F`, the Potency was 35.5 µM (active).
For `CC(=O)NC(c1ccc(C)cc1)c1cc(Cl)c2cccnc2c1O` (centres undefined), the Potency was 11.2 µM (active).
For `CC(C)c1cccc(C(C)C)c1Nc1cn[nH]c1`, the Potency was “inactive”.
For `Cn1cccc1/C=N/N1CCN(Cc2ccccc2Cl)CC1`, the Potency was “inactive”.
For `O=C1CCCC(O)=C1C=NCc1ccccc1`, the Potency was “inactive”.
With `COc1ccc(N2CCN(c3ccnc4cc(Cl)ccc34)CC2)cc1` the Potency was “inactive”.
In the case of `CN1CCC[C@H]1CCNc1ccc2c(=O)c3ccccc3n(C)c2c1`, the Potency is reported as “inactive”.
With `Cc1cccc(NC(=O)CCC(=O)N/N=C/c2ccc(O)cc2O)c1` the Potency was “inactive”.
For `O=C(Nc1cccc(Br)c1)Oc1cccc2cccnc12`, the Potency was “inactive”.
For `Cc1nc(SCc2ccc(C(=O)O)cc2)nc2c1CCCC2`, the Potency was “inactive”.
For `Cn1c(/C=C/c2ccc(Cl)cc2Cl)c([N+](=O)[O-])c(=O)n(C)c1=O`, the Potency was 22.4 µM (active).
For `Cc1onc(-c2ccccc2)c1C(=O)Nc1ccc(S(=O)(=O)NC(C)(C)C)cc1`, the Potency was “inactive”.
For `CC(=O)NC(c1cccs1)c1cc([N+](=O)[O-])c2cccnc2c1O` (centres undefined), the Potency was 12.6 µM (active).
For `CCn1cc(C(=O)NCc2cccc(F)c2)c(=O)c2cc(F)c(N3CCN(C(=O)c4ccco4)CC3)cc21`, the Potency was 22.4 µM (active).
For `O=C(NC(=S)NCc1nc2ccccc2[nH]1)c1ccc(F)cc1`, the Potency was “inactive”.
In the case of `Cn1c(CCc2nc3ccccc3[nH]2)nnc1SCC#N`, the Potency is reported as “inactive”.
In the case of `CCC(C)(C)c1ccc(OCCCC[n+]2ccccc2)c(C(C)(C)CC)c1`, the Potency is reported as “inactive”.
For `Cc1cc(C)nc(NNS(=O)(=O)c2ccc(F)c(Cl)c2)n1`, the Potency was “inactive”.
In the case of `COc1cc(C#Cc2c(-c3cncn3C)n(C)c3ccc(-c4ccc(CN5CCOCC5)cc4)cc23)cc(OC)c1`, the Potency is reported as “inactive”.
For `CC(C)COCc1ccc(O)c2ncccc12`, the Potency was “inactive”.
In the case of `O=C(CCN1CCN(c2ccccc2)CC1)N/N=C/c1ccccc1O`, the Potency is reported as “inactive”.
For `COc1cc2cc(C(=O)NC(C)c3cccc4ccccc34)c(N)nc2cc1OC` (centres undefined), the Potency was “inactive”.
With `CCOC(=O)N1CCN(c2ccnc3cc(Cl)ccc23)CC1` the Potency was “inactive”.
For `O=C(Nc1ccc(Cl)cc1)Nc1nc(-c2sccc2Br)cs1`, the Potency was 10 µM (active).
In the case of `CC(=O)Nc1ccc(CNc2nc(NC(C)C)nc3cc(-c4ccccc4)sc23)cc1`, the Potency is reported as 25.1 µM (active).
For `COc1cccc(/C=N/NC(=O)c2cc3c(OC)cccc3[nH]2)c1O`, the Potency was “inactive”.
With `CCCCCc1ccc(OCCC[n+]2ccccc2)c(CCCCC)c1` the Potency was 20 µM (active).
For `COc1ccc(N2CCN(c3cc(C)nc4ccc(OC)cc34)CC2)cc1`, the Potency was “inactive”.
For `N=c1ccn(CC(=O)c2ccc(-c3ccccc3)cc2)cc1`, the Potency was “inactive”.
For `COC(=O)[C@H]1C[C@H](OC(=O)NC2CC2)[C@@]2(O)CN(S(=O)(=O)c3ccc(C)cc3)CC2[C@H]1C(=O)OC` (some centres undefined), the Potency was “inactive”.
For `NS(=O)(=O)c1ccc(N2N=C(c3ccccc3)CC2c2ccc(F)cc2)cc1` (centres undefined), the Potency was “inactive”.
In the case of `O=c1c2c(nc3c(-c4ccc(Cl)cc4)c[nH]n13)CCC2`, the Potency is reported as “inactive”.
For `COC(=O)c1sc(NC(=O)c2ccc(OC)cc2OC)nc1C`, the Potency was “inactive”.
In the case of `CCOC(=O)c1c(-n2cccc2)sc2c1CCCC2=O`, the Potency is reported as “inactive”.
For `CC(/C=C/c1ccc2c(c1)OCO2)=N\NC(=O)c1cccc([N+](=O)[O-])c1`, the Potency was “inactive”.
For `Nc1ccn([C@@H]2O[C@H](CO)[C@@H](O)[C@@H]2O)c(=O)n1`, the Potency was “inactive”.
For `COc1ccccc1CNc1nc(NC(C)C)nc2cc(-c3ccccc3)sc12`, the Potency was 28.2 µM (active).
For `Cc1cc2c(N=O)c(NO)ccc2[nH]1`, the Potency was 12.6 µM (active).
In the case of `Cc1csc2ncnc(NC3CCN(Cc4ccccc4)CC3)c12`, the Potency is reported as “inactive”.
In the case of `CO[C@@]12[C@@H]3N[C@@H]3CN1C1=C(C(=O)C(N)=C(C)C1=O)[C@@H]2COC(N)=O`, the Potency is reported as “inactive”.
For `CN(C)CCCN(C(=O)c1ccc(S(=O)(=O)N(C)Cc2ccccc2)cc1)c1nc2cc3c(cc2s1)OCO3`, the Potency was 25.1 µM (active).
For `Cc1cc(OCC(=O)NC(C)c2ccccc2)ccc1[N+](=O)[O-]` (centres undefined), the Potency was “inactive”.
In the case of `Cc1nc(SC2CC(=O)N(c3ccccc3)C2=O)n[nH]1` (centres undefined), the Potency is reported as “inactive”.
With `CCOCCn1ccc2c(OCC(=O)Nc3ccc(OC)c(OC)c3)cccc2c1=O` the Potency was “inactive”.
In the case of `O=C(c1cc(COc2cccc(C(F)(F)F)c2)on1)N1CCC(c2ccncc2)CC1`, the Potency is reported as “inactive”.
For `CCOC(=O)/C=C/C(=O)Nc1ccc(Oc2ccccc2)cc1`, the Potency was “inactive”.
For `C/[N+]([O-])=C\c1cccc(OCCN2CCN(c3ncc(C(F)(F)F)cc3Cl)CC2)c1`, the Potency was “inactive”.
In the case of `CCOC(=O)N1CCN(Cc2cc(Cl)c3cccnc3c2O)CC1`, the Potency is reported as “inactive”.
With `O=C1c2cccc3c([N+](=O)[O-])ccc(c23)C(=O)N1c1ccc(Cl)cn1` the Potency was “inactive”.
With `O=C(NCC1CC1)c1ccc2c(c1)S(=O)(=O)c1cc(Cl)ccc1C2=O` the Potency was “inactive”.
In the case of `Nc1ccc(OC(=O)Nc2ccc(O)cc2)cc1`, the Potency is reported as “inactive”.
With `CC1CCN(Cc2c(C(=O)N/N=C/c3cc(Cl)ccc3O)nnn2-c2nonc2N)CC1` the Potency was “inactive”.
In the case of `Nc1cccc2nc3ccccc3cc12`, the Potency is reported as “inactive”.
For `CN(C)CCC(c1ccc(Br)cc1)c1ccccn1` (centres undefined), the Potency was “inactive”.
With `COc1ccc(CN(C)C(=O)c2cccc(NC(=O)CC3SC(N4CCCCC4)=NC3=O)c2)c(OC)c1` (centres undefined) the Potency was 35.5 µM (active).
For `CCc1cc2c(=O)c(-c3cnn(-c4ccccc4)c3)coc2c(CN2CCOCC2)c1O`, the Potency was “inactive”.
In the case of `CC(C)(C)NCC(=Cc1ccccc1)C(=O)c1ccccc1`, the Potency is reported as 3.55 µM (active).
In the case of `O=C(CC1Sc2ccccc2NC1=O)NNc1cccc(Cl)c1Cl` (centres undefined), the Potency is reported as “inactive”.
With `Cc1cc(C)cc(NC(=O)CCC(=O)Nc2cc(C)on2)c1` the Potency was “inactive”.
In the case of `O=C(N/N=C/c1ccccc1O)c1cccc(C(F)(F)F)c1`, the Potency is reported as “inactive”.
For `CC(C)(C)c1ccc(Oc2ccc(N)cn2)cc1`, the Potency was “inactive”.
For `CCOC(=O)c1c(-c2ccccc2)oc2ccc(OCC(=O)NN)cc12`, the Potency was “inactive”.
For `O=C1C=C(NCCc2cc(Br)c(O)c(Br)c2)C(=O)c2ncccc21`, the Potency was 10 µM (active).
For `CCOC(=O)c1c2ccc(OCC(=O)N/N=C/c3ccc(C)cc3)cc2n2ccccc12`, the Potency was “inactive”.
With `O=C(N/N=C\c1c(O)ccc2ccccc12)c1ccc(S(=O)(=O)N2CCCCC2)cc1` the Potency was “inactive”.
With `C=CCn1c(COc2ccccc2)nnc1SCC(=O)N/N=C/c1cc(Cl)ccc1O` the Potency was “inactive”.
For `COc1cccc(OC)c1C(=O)OCC(=O)NC(=O)NCc1ccccc1`, the Potency was “inactive”.
In the case of `NNC(=O)c1sc2cc(C(F)(F)F)cnc2c1-c1cccs1`, the Potency is reported as “inactive”.
For `Nc1ccc(Oc2ccccc2-c2ccccc2)cc1`, the Potency was “inactive”.
With `O=c1cc(N2CCN(c3ccccc3)CC2)[nH]c(=O)n1C1CCCCC1` the Potency was “inactive”.
For `Cc1cc2sc3ccc(C#CC4(O)CCCCC4)cc3c(=O)c2cc1C`, the Potency was “inactive”.
For `CCCNC(=O)c1ccc2c(=O)c(O)c(-c3cccc(Br)c3)[nH]c2c1`, the Potency was “inactive”.
In the case of `Cn1c(-[n+]2c(-c3ccccc3)cc(-c3ccccc3)cc2-c2ccccc2)nc2c([N+](=O)[O-])cccc21`, the Potency is reported as “inactive”.
For `COc1ccccc1NC(=S)NC(=O)c1ccc(Cn2cc(Br)cn2)cc1`, the Potency was “inactive”.
For `CN1CCN(c2ccc(-c3cc(NC=O)c4ncc(-c5ccc(F)c(Cl)c5)n4c3)cc2)CC1`, the Potency was 25.1 µM (active).
For `Cc1ccc2nc(SCc3ccc([N+](=O)[O-])cc3)[nH]c2c1`, the Potency was “inactive”.
With `Cc1cc(C)cc(OCC(=O)NNC(=S)NC(=O)C2CC2)c1` the Potency was “inactive”.
With `OC(c1ccccc1)(c1nc(-c2ccc3ccccc3c2)cs1)C(F)(F)F` (centres undefined) the Potency was “inactive”.
For `COc1ccccc1OCCN1CSC(=S)N(C)C1`, the Potency was 20 µM (active).
For `CC1CCN(C(=O)c2cc3nc(-c4ccccc4)cc(-c4ccccc4)n3n2)CC1`, the Potency was “inactive”.
For `CC(C)(C)c1ccc(CC(=O)N2CCC2(C)C(=O)Nc2cnc3ccccc3c2)cc1` (centres undefined), the Potency was “inactive”.
With `CCC(C)(C)c1ccc(OCCCC[n+]2ccc(C)cc2)c(C(C)(C)CC)c1` the Potency was “inactive”.
For `O=C(C1CCC(CNS(=O)(=O)c2cccc3nsnc23)CC1)N1CC=C(c2ccccc2)CC1` (centres undefined), the Potency was “inactive”.
With `CCc1nc2c(OCc3ccc(Cl)cc3Cl)cccn2c1N(C=O)Cc1ccc(OC)cc1` the Potency was “inactive”.
In the case of `Cc1cccc(/C=C/C(=O)c2ccc([N+](=O)[O-])o2)c1`, the Potency is reported as 3.55 µM (active).
For `Cc1ccc(/C=C2\SC(=S)N(CCCC(=O)Nc3cc(C)on3)C2=O)cc1`, the Potency was “inactive”.
For `Cc1ccc(NC(=O)c2cnc(N3CCN(c4ccccn4)CC3)c3ccccc23)c(Br)c1`, the Potency was 14.1 µM (active).
For `Nc1cccc2c1C(=O)N(C(=O)/C=C/c1cccc(Br)c1)C2=O`, the Potency was “inactive”.
For `Cc1cc(N2CCN(c3nc(-c4ccccc4)cs3)CC2)c2ccccc2n1`, the Potency was “inactive”.
With `[O-][n+]1c2ccccc2cc2ccccc21` the Potency was “inactive”.
